{"source": "PubChem BioAssay (NCATS)", "note": "Inconclusive results are not listed. Where a structure was tested more than once in an assay, its records may differ in their call. Activity calls are given as the source filed them. The call rests on the fitted dose curve; in most records, active means well fitted inhibition curve with a large enough effect; inconclusive means small, poorly fitted or top-dose-only effect; inactive means flat fitted curve, though single readings scatter. Potency means the concentration at half of the fitted maximal effect."}
{"assay": "qHTS for Inhibitors of Plasmodium falciparum (HB3) proliferation (AID 504318); further: nearly all actives have a fitted effect of over 60% in size;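 on activity change, negative = inhibition: 0% = DMSO vehicle and -100% = artemisinin control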", "conditions": "P. falciparum HB3 in erythrocytes, SYBR Green DNA, 72 h; series mostly up to 7.21 µM; activity change, negative = inhibition: at the top concentration", "from_the_text": "Plasmodium falciparum is a virulent malarial parasite that kills 1-2 million people worldwide each year. Malaria not only inflicts tremendous suffering and morbidity on the human population, but has dramatically influenced the course of civilization with profound sociological and economic implications (Shah, S. 2010). Transmitted by mosquitoes, the sporozoite form of the parasite enters the blood stream to infect hepatocytes, where they become merozoites that infect red blood cells (erythrocytes). Within erythrocytes, merozoites begin a […] cycle of growth and division, after which the parasite is released to infect new red blood cells. Gametocytes, which form within erythrocytes as well, circulate in the bloodstream and are ingested by the mosquito, thereby completing the life cycle (see CDC website). To profile malarial lines for differential chemical responses and to identify inhibitors of malarial growth, an assay that measures P. falciparum growth and replication within erythrocytes was employed. This assay uses a DNA binding fluorescent dye (SYBR Green) to detect parasite DNA following cell lysis. Because mature erythrocytes lack DNA, only Plasmodium-derived DNA is detected. The P. falciparum line cp250, derived from a malarial isolate from Cambodia, (Mu, J., et al. 2010) was added to the panel of lines, Dd2, HB3, 7G8 and GB4 in this study. Laboratory of Assay Development and Screening Technology [ADST] and NIH Chemical Genomics Center [NCGC] Boston University, Chemistry Department, Center for Chemical Methodology and Library Development [CMLD-BU] NIH National Institute of Allergy and Infectious Diseases [NIAID]\nADST Assay Protocol Summary: The 1536-well SYBR Green viability assay was based on the method of Bennett et al (2004) and described previously in 1536-well format (Yuan J., et al. 2009). For screening 3 ul culture medium was dispensed into 1536 well black clear bottom plates (Aurora Biotechnologies) using a Multidrop Combi (Thermo Fisher Scientific Inc.), 23 nL compounds in DMSO were added by a pin transfer (Cleveland, P.H. and Koutz, P.J, 2005) using a pin tool-based delivery system (Kalypsys), and 5 ul of erythrocytes infected with P. falciparum one of five lines (cp250, Dd2, HB3, 7G8 or GB4, 0.3% parasitemia, 2.5% hematocrit final concentration) were added. The plates were incubated at 37C in a humidified incubator in 5% CO2 for 72 h, and 2 ul lysis buffer (20 mM Tris HCl, 10 mM EDTA, 0.16% saponin, 1.6% triton X, 10X SYBR Green I (supplied as 10,000X final concentration by Invitrogen) was added to each well. The plates were mixed for 25 sec with gentle shaking and incubated overnight at room temperature in the dark. The following morning, fluorescence intensity at 485(14) nm excitation and 535(25) nm emission wavelengths was measured on an EnVision (Perkin Elmer) plate reader. Plate reads were normalized relative to the control inhibitor (0.29 uM artemisinin) and vehicle (DMSO) wells present on each plate and then corrected by an algorithm using vehicle-only control plates at the beginning and end of the compound plate stack. References Shah, S. (2010). The Fever: how malaria has ruled humankind for 500,000 years. New York, Sarah Crichton Books. CDC web site, http://www.cdc.gov/malaria/about/biology/index.html Mu, J., Myers, R.A., Jiang, H., Liu, S., Ricklefs, S., Waisberg, M., Chotivanich, K., Wilairatana, P., Krudsood, S., White, N.J., et Plasmodium falciparum genome-wide scans for positive selection, recombination hot spots and resistance to antimalarial drugs Nature Genetics 2010, 42, pp 268-271 Bennett TN, Paguio, M., Gligorijevic, B., Seudieu, C., Kosar, A. D., Davidson, E., and Roepe, P. D. Novel, rapid, and inexpensive cell-based quantification of antimalarial drug efficacy Antimicrobial Agents Chemother. 2004, 48(5): pp 1807-10 Yuan J, Johnson RL, Huang RL, Wichterman J, Jiang HY, Hayton K, Fidock DA, Wellems TE, Inglese J, Austin CP, Su XZ. […]"}
{"smiles": "CC(=O)OC[C@H]1O[C@H](C#CC(C)(C)C)C=C[C@H]1OC(C)=O", "activity change, negative = inhibition": "-0.065% (inactive)"}
{"smiles": "COc1ccc([C@]23Cc4ccccc4[C@H](O2)C2=C(O3)C(=O)c3ccccc3C2=O)cc1", "Potency": "1.51 µM (active)"}
{"smiles": "COc1cc(O)c(C(=O)C=Cc2ccccc2)c(O)c1", "activity change, negative = inhibition": "0.568% (inactive)"}
{"smiles": "O=C1[C@@H]2[C@H]3[C@H](O)[C@H](O)CC(=NOC[C@@H](O)COCc4ccco4)[C@H]3CC[C@H]2C(=O)N1C[C@@H]1CCCO1", "activity change, negative = inhibition": "3.73% (inactive)"}
{"smiles": "CC(=O)O[C@@H]1C(CO[Si](C)(C)C(C)(C)C)=C(Br)C(=O)[C@@H]2O[C@]12C", "activity change, negative = inhibition": "-10.6% (inactive)"}
{"smiles": "C=C(C(C)=O)C(O)c1cccc(OC)c1", "note": "(stereo not given)", "activity change, negative = inhibition": "-3.59% (inactive)"}
{"smiles": "CC(=O)OC[C@H]1O[C@H](C#Cc2ccccc2Cl)C=C[C@H]1OC(C)=O", "activity change, negative = inhibition": "-16% (inactive)"}
{"smiles": "Cc1cc(C)c(-c2cc([C@H](C)ON=C[C@@H](C)[C@H](OCc3ccccc3)C(C)C)on2)c(C)c1", "activity change, negative = inhibition": "-14% (inactive)"}
{"smiles": "C=CCOC(=O)C(C(C)=O)[C@@H](NC(=O)OC)c1ccc(Cl)cc1", "note": "(stereo not given in full)", "activity change, negative = inhibition": "7.72% (inactive)"}
{"smiles": "COc1ccc(C(=O)CC(=O)c2c(O)cc(OC)cc2OC)cc1", "activity change, negative = inhibition": "7.4% (inactive)"}
{"smiles": "CCN1C(=O)[C@@H]2[C@H]3[C@H](O)[C@H](O)CC(=NO[C@H](C)c4cn([C@H](CO)Cc5ccccc5)nn4)[C@@H]3CC[C@H]2C1=O", "activity change, negative = inhibition": "-0.652% (inactive)"}
{"smiles": "C=CCOC(=O)C(C(C)=O)[C@@H](NC(=O)OC)c1cccs1", "note": "(stereo not given in full)", "activity change, negative = inhibition": "6.43% (inactive)"}
{"smiles": "COC(=O)N1C(c2ccccc2)=Cc2ccccc2C1C1(C(=O)OC)CCCC1=O", "note": "(stereo not given)", "Potency": "inactive"}
{"smiles": "C#CCCCON=C1C[C@@H](O)[C@H](O)[C@H]2[C@@H]3C(=O)N(C4CCCCC4)C(=O)[C@@H]3CC[C@@H]12", "activity change, negative = inhibition": "-3.8% (inactive)"}
{"smiles": "COC(=O)C1=C(C(=O)OC)[C@@H]2N(Cc3ccccc3)c3ccccc3[C@@]23C[C@@H](C(=O)OC)N(C(=O)Nc2ccccc2F)C3=N1", "activity change, negative = inhibition": "-9.72% (inactive)"}
{"smiles": "CCCC[C@]12Cc3cc(OC)c(OC)cc3[C@H](O1)C1=C(CC3(CCCCC3)OC1=O)O2", "activity change, negative = inhibition": "-3.3% (inactive)"}
{"smiles": "CC1(OC(=O)C2CCCC2)C(=O)C=C2C=C(c3ccsc3)N(C3CC3)C=C2C1=O", "note": "(stereo not given)", "Potency": "inactive"}
{"smiles": "CC1(C)O[C@H]2OC([C@H](O)CON3C(=O)c4ccccc4C3=O)[C@H](O)[C@@H]2O1", "note": "(stereo not given in full)", "activity change, negative = inhibition": "6.06% (inactive)"}
{"smiles": "CCCCCCCC1=CC2=CC(=O)C(C)(OC(C)=O)C(=O)C2=CN1CCc1ccccc1", "note": "(stereo not given)", "activity change, negative = inhibition": "-11.1% (inactive)"}
{"smiles": "C#CCCCON=C1C[C@@H](O)[C@H](O)[C@H]2[C@@H]3C(=O)N(C[C@@H]4CCCO4)C(=O)[C@@H]3CC[C@H]12", "activity change, negative = inhibition": "-7.6% (inactive)"}
{"smiles": "COc1ccc2c(c1)C(=O)[C@@H](OC(=O)NS(=O)(=O)c1ccc(F)cc1)[C@H](c1ccc(OC)c(Br)c1)O2", "activity change, negative = inhibition": "2.26% (inactive)"}
{"smiles": "COCCN1C(=O)C2=C(C1=O)C1N(C)c3ccccc3[C@@]13C[C@@H](CO)N=C3N2", "note": "(stereo not given in full)", "activity change, negative = inhibition": "-4.53% (inactive)"}
{"smiles": "FC(F)(F)c1cc(NC(=S)NC(c2ccccc2)c2ccccc2)cc(C(F)(F)F)c1", "Potency": "757 nM (active) and inactive"}
{"smiles": "COc1ccc(-c2nc(-c3ccccc3)c(NC(C)(C)C)o2)cc1", "Potency": "2.13 µM (active) and inactive"}
{"smiles": "CCOC(=O)CN1C(=O)N[C@@H](c2ccccc2)[C@H](C(C)=O)[C@H]1C", "Potency": "inactive"}
{"smiles": "COc1cc(C(NC(=O)C(F)(F)F)c2cc3ccccc3o2)cc(OC)c1OC", "note": "(stereo not given)", "Potency": "inactive"}
{"smiles": "COc1ccc(NC2=CC(c3ccccc3)N(c3ccc(OC)cc3)C2=O)cc1", "note": "(stereo not given)", "activity change, negative = inhibition": "-2.65% (inactive)"}
{"smiles": "Cc1cc(C)c2c(c1)CO[C@H]([C@H](O)CO)[C@H]2C=Cc1ccccc1", "activity change, negative = inhibition": "-7.45% (inactive)"}
{"smiles": "COC(=O)C[C@H]1c2ccccc2C2=C(C[C@@H](C)[C@H]3C(=O)NC(=O)[C@@H]23)N1C(=O)OC", "Potency": "inactive"}
{"smiles": "C=CCOC(=O)N[C@@H](CCc1ccccc1)C(C(C)=O)C(C)=O", "activity change, negative = inhibition": "9.2% (inactive)"}
{"smiles": "OC[C@H]1O[C@H](C#Cc2ccccc2)C=C[C@@H]1O", "activity change, negative = inhibition": "4.25% (inactive)"}
{"smiles": "CCCCCCN1C(=O)CC[C@@]23C1=NC(C(=O)OC)=C(C(=O)OC)[C@@H]2N(Cc1ccccc1)c1ccccc13", "activity change, negative = inhibition": "-9.47% (inactive)"}
{"smiles": "COc1ccc2c(c1)C(=O)[C@@H](OC(=O)Nc1cc(OC)c(OC)c(OC)c1)[C@H](c1ccc(OC)c(Br)c1)O2", "activity change, negative = inhibition": "-12.7% (inactive)"}
{"smiles": "CCN1C(=NCc2cccc(C(F)(F)F)c2)NC(c2ccccc2)C(C(=O)OC)=C1C", "note": "(stereo not given)", "activity change, negative = inhibition": "2.31% (inactive)"}
{"smiles": "O=S(=O)(CCc1ccccc1)c1ccccc1", "activity change, negative = inhibition": "9.52% (inactive)"}
{"smiles": "CCCCC1=CC2=C(c3ccco3)C(=O)C(C)(OC(=O)c3ccc(OC)cc3)C(=O)C2=CN1c1ccc(OC)cc1", "note": "(stereo not given)", "activity change, negative = inhibition": "-7.55% (inactive)"}
{"smiles": "CC#CCC1(C(=O)OC)C(=O)NC[C@H]1c1ccccc1", "note": "(stereo not given in full)", "activity change, negative = inhibition": "8.31% (inactive)"}
{"smiles": "CCCCC1=CC2=CC(=O)C(C)(O)C(=O)C2=CO1", "note": "(stereo not given)", "activity change, negative = inhibition": "-2.78% (inactive)"}
{"smiles": "C#CCCOC(=O)N1C2=NC(C(=O)OC)=C(C(=O)OC)[C@@H]3N(CC=C)c4ccccc4[C@]23C[C@H]1C(=O)OC", "activity change, negative = inhibition": "-0.824% (inactive)"}
{"smiles": "CC1(OC(=O)CCc2ccccc2)C(=O)C=C2C=C(c3ccc(C#N)cc3)N(C(CO)CO)C=C2C1=O", "note": "(stereo not given)", "Potency": "inactive"}
